Source: PubChem BioAssay
A selection: hits, their analogues and other compounds. The true share with any hit is near 11%.
L3MBTL1 inh: qHTS Assay for the Inhibitors of L3MBTL1; 230,000 tested, 0.66% active; Lethal(3)malignant brain tumor-like protein 1 (Homo sapiens), Q9Y468; Potency, µM (titrated, usually from 57.1 µM), for the others: at the highest dose activity, negative = inhibition, usual class: inhibitors; AlphaScreen L3MBTL1–H3K9me1 peptide binding; also: % is scaled to controls: 0 for no effect and ±100 for the full control effect; nearly all actives have a fitted effect of over 60% in size
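Displacement of a biotinylated histone H3(1-15) peptide monomethylated at Lys9 (75 nM) from L3MBTL1 (50 nM) was measured by AlphaScreen after a 30 min room-temperature compound incubation; cefsulodin titration served as intraplate control.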
G9a inh: qHTS Assay for Inhibitors of Histone Lysine Methyltransferase G9a; Histone-lysine N-methyltransferase EHMT2 (Homo sapiens), Q96KQ7; G9a H3K9 monomethylation, AlphaScreen, 2 h; Potency, µM (series often up to 102 µM), without a hit: at the top dose activity, negative = inhibition, hits mostly inhibitors; 350,000 tested, 8.8% active; AID 504332, 2011; also: % is scaled to controls: 0 for no effect and ±100 for the full control effect; nearly all actives have a fitted effect of over 75% in size
Target sequence (Q96KQ7 913-1193 limits assumed): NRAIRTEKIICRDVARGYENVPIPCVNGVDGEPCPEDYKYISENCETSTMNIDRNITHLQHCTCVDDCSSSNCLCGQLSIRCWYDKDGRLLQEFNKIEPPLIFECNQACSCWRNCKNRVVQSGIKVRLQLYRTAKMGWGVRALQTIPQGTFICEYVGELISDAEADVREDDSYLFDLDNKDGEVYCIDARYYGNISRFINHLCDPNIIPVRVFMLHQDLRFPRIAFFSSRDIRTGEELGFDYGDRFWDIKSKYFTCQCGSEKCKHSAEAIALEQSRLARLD
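G9a (20 nM) preincubated 15 min RT with compounds, then 500 nM biotinylated H3K9 peptide and 20 uM SAM added; 2 h RT reaction. Monomethyl-H3K9 product detected by AlphaScreen with anti-H3K9me1 antibody, streptavidin donor and anti-rabbit IgG acceptor beads.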
BAZ2B block: qHTS Assay for Inhibitors of BAZ2B. Bromodomain adjacent to zinc finger domain protein 2B (Homo sapiens), Q9UIF8. AlphaScreen BAZ2B-H3K14Ac peptide displacement. Potency, µM (highest dose often 114 µM), inactives show top-dose activity change, negative = inhibition, hits mostly inhibitors. 360,000 tested, 4.4% active. AID 504333, 2011; also: % is scaled to controls: 0 for no effect and ±100 for the full control effect; nearly all actives have a fitted effect of over 60% in size
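AlphaScreen luminescence quantifies BAZ2B engagement of H3K14Ac peptide; the protein and biotinylated peptide are both at 50 nM final, buffer PBS pH 7.4 with 0.01% Tween-20, all steps at room temperature.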
HP1b binding inh: HTS for Inhibitors of HP1-beta Chromodomain Interactions with Methylated Histone Tails. AID 540317, 2011. Potency, µM (series often up to 114 µM), inactives show at the top dose activity change, negative = inhibition, usual class: inhibitors. AlphaScreen HP1-beta / biotin-H3K9me3 peptide binding. 390,000 tested, 0.56% active; also: nearly all actives have a fitted effect of over 70% in size
Target sequence (P83916 whole entry, looked up): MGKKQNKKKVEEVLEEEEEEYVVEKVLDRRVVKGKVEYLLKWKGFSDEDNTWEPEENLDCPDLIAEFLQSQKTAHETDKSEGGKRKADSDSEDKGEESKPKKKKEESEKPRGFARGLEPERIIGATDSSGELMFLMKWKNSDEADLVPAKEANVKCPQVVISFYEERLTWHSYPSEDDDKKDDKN
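Compound inhibition of the preformed complex between 50 nM HP1-beta and 50 nM biotinylated H3K9me3 peptide was read by AlphaScreen. Buffer was PBS pH 7.4 with 0.01% Tween-20. Incubations ran 30 min at room temperature, with 10 ug/mL donor/acceptor beads.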
JMJD2A Tudor: qHTS Assay for Inhibitors of JMJD2A-Tudor Domain | Lysine-specific demethylase 4A (Homo sapiens), O75164 | AlphaScreen JMJD2A-Tudor / H3K4me3 peptide binding | Potency, µM (series often up to 114 µM), for the others: at the top dose activity change, negative = inhibition, actives largely listed as inhibitors | 390,000 tested, 4.4% active; also: % is scaled to controls: 0 for no effect and ±100 for the full control effect; nearly all actives have a fitted effect of over 50% in size
* marks the source's active call; other numbers are inactive results; ? = inconclusive; nt = no result given; ! = not confirmed by another sample; [ ] = dose if it differs, or a comment. Calls follow the shape of the dose curve; as a rule, active = well fitted inhibition curve with a large enough effect; inconclusive = small, poorly fitted or top-dose-only effect; inactive = no such curve, though single readings can be large or run the other way. Potency is read from the fitted curve at half-maximal effect.

SMILES	L3MBTL1 inh	G9a inh	BAZ2B block	HP1b binding inh	JMJD2A Tudor
COc1ccc(CN2CCN(Cc3ccccc3F)CC2)cc1	nt	3.98µM*	17.8µM*	17.8µM*	3.16µM*
C/C(CC(=O)N1CCN(C=O)CC1)=N\NC(=O)c1cccc([N+](=O)[O-])c1	-10.1%	20.2%	?	11.7%	-14.4%
Cn1c(O)c(C=NCCCN2CCCC2=O)c(=O)n(C)c1=O	2.2%	0.9%	4.8%	1.1%	-8.2%
CNC(C)C1CC[C@H](N)[C@@H](OC2C(N)C[C@H](N)[C@@H](OC3OC[C@](C)(O)C(NC)[C@H]3O)C2O)O1 (stereo not given in full)	nt	-10.6%[2.33 µM]	nt	nt	nt
Cc1ccc(-n2ncc(C(=O)N3CCN(c4ccc(Cl)cc4)CC3)c2C2CCN(C(=O)OC(C)(C)C)CC2)c(C)c1	nt	?	-21.8%[57.1 µM]	-2.6%	?
CC(=O)Nc1ccccc1C(=O)OCc1cccc(F)c1	21.7%	51.7%	20.0%	40.9%	18.2%
Cc1c(O)c(=O)ccn1C	4.3%	1.58µM*!	44.7µM*	45.8%	15.8µM*
CCOC(=O)C1(CCOc2ccccc2)CCN(Cc2cnc(SC)nc2)CC1	-4.7%	50.1µM*	?	63.6%	-0.3%
CN1C(=O)C(C2c3ccccc3C(=O)N2Cc2ccccc2)C(=O)N(C)C1=O (stereo not given)	nt	?	79.4µM*	17.4%	-28.5%
O=C(Nc1nnc(-c2ccco2)o1)c1cccc2ccccc12	18.1%	9.2%	?	31.9%	?
c1cncc(C2CCCCN2)c1 (stereo not given)	-0.6%	-0.9%	-0.8%	24.8%	-8.8%
Clc1cccc(CNCCc2c[nH]c3ccccc23)c1	nt	10.9%[2.33 µM]	50.1µM*	?	7.08µM*
NNS(=O)(=O)c1ccc(Sc2ccccn2)c([N+](=O)[O-])c1	-4.5%	39.8µM*	-13.7%	31.2%	-20.5%
O=C1NC(=O)N(c2cccc(F)c2)C(=O)/C1=C/c1ccc(N2CCOCC2)cc1	3.2%	nt	-6.5%	46.8%	-8.6%
CCC[N+]12CCC(CC1)C(C(O)(c1ccccc1)c1ccccc1)C2 (stereo not given)	0.7%	-18.8%	-3.4%	39.9%	-1.7%
O=C1NC(=O)N(Cc2ccccc2)C(=O)/C1=C/N1CCCc2ccccc21	?	7.94µM*	?	6.5%	?
CCOc1ccc2nc(NC(=O)c3cccn(Cc4ccccc4)c3=O)sc2c1	nt	-1.9%[59 µM]	0.6%	3.9%	-10.7%
CC(C)C(OC(=O)c1ccco1)C(=O)NCc1ccco1 (stereo not given)	nt	0.4%[59 µM]	-4.8%	?	79.4µM*
COc1ccc(CCn2c(O)c(C=Nc3ccc(F)cc3)c(=O)[nH]c2=O)cc1OC	1.2%	nt	-2.7%	19.6%	-24.0%
Cc1cccc(OCC(=O)N2CCN(Cc3cccnc3)CC2)c1	2.0%	-0.3%	?	?	2.82µM*
O=C(Oc1ccccc1)N1CCC2(CCN(Cc3ccccc3)CC2)CC1	nt	8.4%[12.7 µM]	nt	nt	nt
COc1ccc(CN2C(=O)CC(=O)NC2=O)cc1	-9.8%	-14.7%	0.0%	27.5%	-4.6%
CN1CCN(/N=C/c2c(O)n(C)c(=O)n(C)c2=O)CC1	?	28.2µM*	-11.8%	17.6%	-8.1%[57.1 µM]
CCC(C)N1C(=O)/C(=C\c2cc3c4c(c2)CCCN4CCC3)C(=O)NC1=S (stereo not given)	-26.0%	44.7µM*	?	?	14.1µM*
Oc1ccc2c3c1O[C@H]1[C@@H](O)CC[C@]4(O)[C@H](C2)N(CC2CCC2)CC[C@@]314	nt	20.7%[21.5 µM]	nt	nt	nt
SMILES	L3MBTL1 inh	G9a inh	BAZ2B block	HP1b binding inh	JMJD2A Tudor
C=CC[N+]1(C)CCC23c4c5ccc(O)c4O[C@H]2C(=O)CC[C@@]3(O)C1C5 (stereo not given in full)	nt	31.1%[59 µM]	nt	nt	nt
C#C[C@@]1(O)CC[C@@H]2[C@@H]3CCC4=CC(=O)CC[C@@]4(C)[C@H]3CC[C@]21C	nt	14.9%[21.5 µM]	nt	nt	nt
Cc1ccc(C)c(CN2C(=O)c3ccccc3S(=O)(=O)c3ccc(C(=O)N4CCCCCC4)cc32)c1	nt	-10.3%[59 µM]	?	14.4%	-23.9%
CCCCN1C(=O)NC(=O)/C(=C/c2cnc(SC)nc2)C1=O	-1.4%	10µM*	-34.2%	-21.8%	?
C=CCn1c(O)c(C(CC)=Nc2ccccc2NC(C)=O)c(=O)[nH]c1=O	9.3%[11.4 µM]	1.41µM*	-11.1%	59.2%	-21.6%
CC12CCCCC1N(O)CN2O (stereo not given)	2.8%	7.94µM*	3.9%	46.3%	?
CCOP(=O)(OCC)C1(O)C(=O)Nc2ccc(Br)cc21 (stereo not given)	1.9%	17.8µM*	-5.1%	20.7%	-11.2%
CC1O[C@@H](O[C@@H]2C(O)C[C@H](O[C@@H]3C(O)C[C@@H](OC4CC[C@@]5(C)C6CC[C@]7(C)C(C8=CC(=O)OC8)CC[C@@]7(O)C6CC[C@@H]5C4)OC3C)OC2C)CC(O)[C@H]1O (stereo not given in full)	nt	-13.0%[2.33 µM]	nt	nt	nt
O=c1c2ccccc2nc(-c2ccco2)n1-c1ccccc1	-11.4%	?	-1.3%	43.2%	1.9%
O=C1NC(=O)N(Cc2ccccc2)C(=O)/C1=C/c1cnc(-c2ccccc2)nc1	nt	10µM*	-33.8%	-6.3%	79.4µM*
O=C(c1cc2ccccn2n1)N1CCN(Cc2ccccc2)CC1	nt	?	0.6%	42.7%	-1.4%
O=C(Cn1c(=O)oc2cc(S(=O)(=O)N3CCCC3)ccc21)N1CCN(c2ccccc2F)CC1	-2.2%	?	?	34.2%	-8.5%
C[N+]1(C)C2CCC1CC(OC(=O)c1c[nH]c3ccccc13)C2 (stereo not given)	8.8%	10.6µM*	-31.3%	27.2%	50.1µM*
Cc1cc(S(=O)(=O)NCC(C)C)ccc1OCC(=O)N1CCN(Cc2ccccc2)CC1	nt	-40.5%[12.7 µM]	-4.9%	-0.7%	-16.4%
COc1ccc(Nc2c(-c3cc(Br)ccc3O)nc3ncccn23)cc1OC	nt	10µM*	14.1µM*	?	20µM*
CCCCC(=O)N/N=C/c1c(O)n(CCc2ccc(OC)c(OC)c2)c(=O)[nH]c1=O	-4.1%	?	50.1µM*	27.7%	0.3%
O=C1CCC[C@H]2[C@@H]3CCCN4CCC[C@H](CN12)[C@H]34	nt	37.6%[59 µM]	nt	nt	nt
CCn1c(-c2nn(-c3ccccc3)ccc2=O)n[nH]c1=S	10.2%	-125.6%[59 µM]	?	41.4%	?
CC[C@]12C=CCN3CCC4(c5cc(Br)c(OC)cc5N(C)C4[C@@](O)(C(=O)OC)[C@@H]1OC(C)=O)C32 (stereo not given in full)	14.3%	35.5µM*	-13.9%	14.0%	-25.5%
